# Measured values as given in the supplement of paper PMC10849652.
# About 7,900 targets were measured; listed, in parts, are those with a hit and a random draw of the rest. About 0.6% of all pairs of compound and target were hits. Unmarked numbers belong to inactive results.
# Compound: C1=CC2=C(C=CC(=C2)/C=C\3/C(=O)NC(=NCC4=CC=CS4)S3)N=C1
# Experiment: log2 fold change, soluble protein after heating vs DMSO (PISA); higher = thermal stabilisation; K562 cells, 10 uM, 30 min; active = over 0.2 and 3.5 SD of the protein, either way, in both replicates (recomputed)
# Summary of the method: (§1)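 K562 cells at 2×10^6 cells/mL were exposed to 10 μM compound for 30 min, then aliquots were heated for 3 min across 48°C-58°C, pooled, and extracted in PBS containing 0.5% NP-40 at 4°C. The supernatant after 21,000xg for 90 min was taken as soluble protein and measured by TMTpro 16plex LC-MS/MS with channel sums equalised. Thermal stability is reported relative to control samples, with values from duplicates. Fold changes are given on a log2 scale.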
# Chain of UniProt P54619 (P54619 whole entry, looked up): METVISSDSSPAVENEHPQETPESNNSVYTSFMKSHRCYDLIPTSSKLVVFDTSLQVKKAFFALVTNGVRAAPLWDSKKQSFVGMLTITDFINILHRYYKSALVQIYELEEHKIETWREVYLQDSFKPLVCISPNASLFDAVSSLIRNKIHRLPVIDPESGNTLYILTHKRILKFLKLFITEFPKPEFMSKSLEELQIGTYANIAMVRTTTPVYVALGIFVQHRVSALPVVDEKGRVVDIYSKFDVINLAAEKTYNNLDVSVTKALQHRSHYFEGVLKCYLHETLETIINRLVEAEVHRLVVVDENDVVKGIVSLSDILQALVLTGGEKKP
# Chain of UniProt Q8WUM4 (Q8WUM4 whole entry, looked up): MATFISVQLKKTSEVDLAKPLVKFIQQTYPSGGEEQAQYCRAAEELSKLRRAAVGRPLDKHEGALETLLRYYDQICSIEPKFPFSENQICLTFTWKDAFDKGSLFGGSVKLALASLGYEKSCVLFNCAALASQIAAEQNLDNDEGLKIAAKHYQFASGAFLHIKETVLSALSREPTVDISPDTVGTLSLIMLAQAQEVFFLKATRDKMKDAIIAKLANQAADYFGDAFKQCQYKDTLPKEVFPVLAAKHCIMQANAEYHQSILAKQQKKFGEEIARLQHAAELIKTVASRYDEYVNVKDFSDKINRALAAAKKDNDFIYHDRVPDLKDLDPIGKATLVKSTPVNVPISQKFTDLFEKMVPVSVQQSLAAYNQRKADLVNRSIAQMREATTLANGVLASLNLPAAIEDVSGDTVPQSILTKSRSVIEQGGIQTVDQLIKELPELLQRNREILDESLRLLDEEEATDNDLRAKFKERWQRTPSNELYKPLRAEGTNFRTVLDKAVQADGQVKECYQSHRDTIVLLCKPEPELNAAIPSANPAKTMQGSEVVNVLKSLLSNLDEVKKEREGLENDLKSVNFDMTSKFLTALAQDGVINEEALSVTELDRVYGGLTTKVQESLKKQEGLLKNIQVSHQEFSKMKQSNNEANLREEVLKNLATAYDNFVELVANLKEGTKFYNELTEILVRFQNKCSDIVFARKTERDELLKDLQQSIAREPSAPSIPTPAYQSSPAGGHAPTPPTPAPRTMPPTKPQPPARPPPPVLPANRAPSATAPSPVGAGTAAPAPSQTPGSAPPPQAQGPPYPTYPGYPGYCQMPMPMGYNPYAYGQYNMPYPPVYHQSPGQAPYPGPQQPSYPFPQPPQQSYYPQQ
# Chain of UniProt Q9UPN7 (Q9UPN7 whole entry, looked up): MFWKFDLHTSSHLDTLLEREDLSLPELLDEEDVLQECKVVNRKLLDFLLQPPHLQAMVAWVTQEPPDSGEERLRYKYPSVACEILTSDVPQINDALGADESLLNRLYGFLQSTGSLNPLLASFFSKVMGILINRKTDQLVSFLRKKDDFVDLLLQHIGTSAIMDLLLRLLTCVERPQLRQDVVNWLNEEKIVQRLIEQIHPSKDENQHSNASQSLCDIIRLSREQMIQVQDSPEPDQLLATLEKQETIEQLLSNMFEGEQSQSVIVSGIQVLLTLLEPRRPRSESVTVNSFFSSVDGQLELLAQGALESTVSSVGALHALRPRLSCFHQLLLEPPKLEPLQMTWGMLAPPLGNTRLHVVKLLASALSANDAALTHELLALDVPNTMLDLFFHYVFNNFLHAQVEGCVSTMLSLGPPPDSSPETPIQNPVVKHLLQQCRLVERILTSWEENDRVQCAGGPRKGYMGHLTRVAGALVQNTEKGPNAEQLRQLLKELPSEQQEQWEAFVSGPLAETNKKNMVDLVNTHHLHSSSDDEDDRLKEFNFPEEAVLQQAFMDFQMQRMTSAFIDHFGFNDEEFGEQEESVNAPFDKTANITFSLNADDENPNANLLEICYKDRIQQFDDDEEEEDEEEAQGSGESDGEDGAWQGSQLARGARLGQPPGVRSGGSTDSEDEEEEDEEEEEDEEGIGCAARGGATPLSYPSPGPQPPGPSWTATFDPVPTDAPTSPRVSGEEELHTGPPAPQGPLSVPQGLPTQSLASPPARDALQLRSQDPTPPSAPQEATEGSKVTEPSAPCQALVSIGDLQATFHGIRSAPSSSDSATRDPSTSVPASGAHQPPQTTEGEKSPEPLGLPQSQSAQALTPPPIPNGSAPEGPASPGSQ
# Chain of UniProt Q8NEB9 (Q8NEB9 whole entry, looked up): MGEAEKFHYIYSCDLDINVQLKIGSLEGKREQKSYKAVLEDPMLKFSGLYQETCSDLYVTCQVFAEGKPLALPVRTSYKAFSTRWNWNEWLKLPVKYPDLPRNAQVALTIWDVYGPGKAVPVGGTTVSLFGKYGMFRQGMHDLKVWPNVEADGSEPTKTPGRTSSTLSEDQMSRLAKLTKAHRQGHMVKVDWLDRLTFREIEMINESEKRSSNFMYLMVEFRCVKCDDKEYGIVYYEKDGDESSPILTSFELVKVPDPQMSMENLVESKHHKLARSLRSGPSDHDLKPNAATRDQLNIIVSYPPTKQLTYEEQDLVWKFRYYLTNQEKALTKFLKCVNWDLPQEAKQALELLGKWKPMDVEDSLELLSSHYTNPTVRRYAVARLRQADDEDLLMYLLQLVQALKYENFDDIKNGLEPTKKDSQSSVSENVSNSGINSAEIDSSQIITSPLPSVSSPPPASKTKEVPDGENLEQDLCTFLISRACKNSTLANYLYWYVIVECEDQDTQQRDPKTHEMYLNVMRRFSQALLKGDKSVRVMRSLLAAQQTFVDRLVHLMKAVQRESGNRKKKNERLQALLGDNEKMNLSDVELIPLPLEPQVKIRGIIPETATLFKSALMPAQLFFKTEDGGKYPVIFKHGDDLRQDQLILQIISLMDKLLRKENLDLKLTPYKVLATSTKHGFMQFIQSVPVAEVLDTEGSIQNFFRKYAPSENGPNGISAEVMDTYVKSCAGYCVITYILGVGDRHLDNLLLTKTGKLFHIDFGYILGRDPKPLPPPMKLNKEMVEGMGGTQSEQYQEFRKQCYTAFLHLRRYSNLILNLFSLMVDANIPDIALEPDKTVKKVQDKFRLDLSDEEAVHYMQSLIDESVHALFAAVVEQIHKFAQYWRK
# Chain of UniProt P27815 (P27815 whole entry, looked up): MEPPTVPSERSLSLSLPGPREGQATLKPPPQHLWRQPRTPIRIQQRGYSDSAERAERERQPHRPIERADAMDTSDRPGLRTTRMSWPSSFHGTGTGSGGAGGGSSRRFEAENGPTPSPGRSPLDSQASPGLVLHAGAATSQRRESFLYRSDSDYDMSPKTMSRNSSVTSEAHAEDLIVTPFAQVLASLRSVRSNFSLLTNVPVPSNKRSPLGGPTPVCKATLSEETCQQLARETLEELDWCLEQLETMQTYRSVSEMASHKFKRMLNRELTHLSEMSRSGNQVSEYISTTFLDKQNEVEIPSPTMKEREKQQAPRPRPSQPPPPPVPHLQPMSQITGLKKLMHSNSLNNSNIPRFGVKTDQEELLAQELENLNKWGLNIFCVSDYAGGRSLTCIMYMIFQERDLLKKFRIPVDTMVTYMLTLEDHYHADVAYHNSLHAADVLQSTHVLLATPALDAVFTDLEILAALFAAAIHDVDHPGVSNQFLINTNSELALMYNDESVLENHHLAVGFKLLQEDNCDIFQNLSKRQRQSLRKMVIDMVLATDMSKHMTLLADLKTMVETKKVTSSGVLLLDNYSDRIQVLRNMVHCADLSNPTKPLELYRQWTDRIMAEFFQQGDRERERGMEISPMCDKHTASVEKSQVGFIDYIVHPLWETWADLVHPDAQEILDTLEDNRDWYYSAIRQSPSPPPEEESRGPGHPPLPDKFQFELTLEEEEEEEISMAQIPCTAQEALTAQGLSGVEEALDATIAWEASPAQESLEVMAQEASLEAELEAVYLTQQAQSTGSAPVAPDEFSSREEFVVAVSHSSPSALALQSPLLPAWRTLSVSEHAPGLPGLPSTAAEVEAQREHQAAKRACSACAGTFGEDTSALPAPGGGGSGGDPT
# Chain of UniProt Q8IZL8 (Q8IZL8 whole entry, looked up): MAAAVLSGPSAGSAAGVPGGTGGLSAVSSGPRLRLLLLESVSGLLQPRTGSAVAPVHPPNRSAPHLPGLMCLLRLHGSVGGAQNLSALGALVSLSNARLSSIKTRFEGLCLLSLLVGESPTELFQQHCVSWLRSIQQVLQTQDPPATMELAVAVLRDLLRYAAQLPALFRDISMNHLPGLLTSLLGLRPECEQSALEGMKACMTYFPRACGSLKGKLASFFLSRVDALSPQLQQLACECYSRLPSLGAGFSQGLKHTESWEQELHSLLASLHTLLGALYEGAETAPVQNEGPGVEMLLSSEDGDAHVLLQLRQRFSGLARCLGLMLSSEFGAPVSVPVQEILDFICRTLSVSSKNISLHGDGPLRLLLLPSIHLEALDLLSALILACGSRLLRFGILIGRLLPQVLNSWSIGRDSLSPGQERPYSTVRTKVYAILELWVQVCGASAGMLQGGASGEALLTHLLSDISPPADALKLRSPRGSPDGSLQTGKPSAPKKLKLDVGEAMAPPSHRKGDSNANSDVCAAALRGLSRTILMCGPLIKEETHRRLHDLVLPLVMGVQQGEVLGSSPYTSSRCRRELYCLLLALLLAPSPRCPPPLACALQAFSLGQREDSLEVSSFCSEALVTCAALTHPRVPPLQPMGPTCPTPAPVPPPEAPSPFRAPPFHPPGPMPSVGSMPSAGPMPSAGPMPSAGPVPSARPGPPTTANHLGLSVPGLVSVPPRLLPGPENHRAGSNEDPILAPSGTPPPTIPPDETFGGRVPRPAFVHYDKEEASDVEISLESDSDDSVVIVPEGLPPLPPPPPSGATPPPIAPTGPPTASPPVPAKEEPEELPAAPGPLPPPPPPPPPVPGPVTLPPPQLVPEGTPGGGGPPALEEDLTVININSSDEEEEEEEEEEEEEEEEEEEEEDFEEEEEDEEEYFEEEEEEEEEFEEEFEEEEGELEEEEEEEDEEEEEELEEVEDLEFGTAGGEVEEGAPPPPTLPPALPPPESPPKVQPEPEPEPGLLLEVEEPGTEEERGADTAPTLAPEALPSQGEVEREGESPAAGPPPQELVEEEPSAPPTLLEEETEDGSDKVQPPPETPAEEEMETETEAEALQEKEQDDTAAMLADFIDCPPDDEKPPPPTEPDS
row,Target,log2 fold change
1,PI4K2A (UniProt Q9BTU6),0.021
2,PELP1 (UniProt Q8IZL8),-0.032
3,PDE12 (UniProt Q6L8Q7),0.001
4,PRKAA1 isoform 2 (UniProt Q13131),0.018
5,PDE4A (UniProt P27815),0.027
6,PDCD6IP (UniProt Q8WUM4),0.122
7,PCBP1 (UniProt Q15365),0.011
8,PRKAG1 isoform 3 (UniProt P54619),0.083
9,PPP6R1 (UniProt Q9UPN7),0.025
10,PIK3CB (UniProt P42338),0.081
11,PIK3C3 (UniProt Q8NEB9),0.011
12,PIP4K2A (UniProt P48426),-0.065

# Compound: C1=CC2=NC=CN=C2C=C1/C=C/3\C(=O)NC(=O)S3
# Experiment: as above
# Summary of the method: as §1
row,Target,log2 fold change
1,PTPA (UniProt Q15257),0.01
2,PLSCR1 (UniProt O15162),0.022
3,POLR2M (UniProt P0CAP2),0.055
4,PEX11B (UniProt O96011),0.087
5,PSMD1 (UniProt Q99460),-0.018
6,PLCB3 (UniProt Q01970),0.016
7,PRKCD (UniProt Q05655),0.044
8,PIR (UniProt O00625),0.031
9,PFDN1 (UniProt O60925),0.063
10,POLR3B (UniProt Q9NW08),0.022
11,PPP2R5E (UniProt Q16537),0
12,PRPF40A (UniProt O75400),0.007
13,PC (UniProt P11498),-0.042
14,PCBP2 isoform 3 (UniProt Q15366),0.025
15,PNN (UniProt Q9H307),0.085
16,PTTG1 (UniProt O95997),-0.005
17,POLR2K (UniProt P53803),0.097
18,PAK4 (UniProt O96013),0.048

row,Target,log2 fold change
1,PRPF38A (UniProt Q8NAV1),-0.046
2,PRKACA (UniProt P17612),0.042
3,POLR3K (UniProt Q9Y2Y1),-0.038
4,PRKAR1B (UniProt P31321),0.282
5,PRPF3 (UniProt O43395),0.019
6,PLCL1 (UniProt Q15111),0.007
7,PI4K2A (UniProt Q9BTU6),0.071
8,PELP1 (UniProt Q8IZL8),-0.008
9,PDE12 (UniProt Q6L8Q7),-0.008
10,PRKAA1 isoform 2 (UniProt Q13131),0.013
11,PDE4A (UniProt P27815),0.06
12,PDCD6IP (UniProt Q8WUM4),0.014
13,PCBP1 (UniProt Q15365),-0.002
14,PRKAG1 isoform 3 (UniProt P54619),0.032
15,PPP6R1 (UniProt Q9UPN7),0.012
16,PIK3CB (UniProt P42338),0.09
17,PIK3C3 (UniProt Q8NEB9),0.087
18,PIP4K2A (UniProt P48426),0.287

# Compound: C1=CC=C(C=C1)C2=NC(=C(N2)C3=CC=NC=C3)C4=CC(=C(C=C4)Cl)O
# Experiment: as above
# Summary of the method: as §1
row,Target,log2 fold change
1,PTPA (UniProt Q15257),0.022
2,PLSCR1 (UniProt O15162),0.061
3,POLR2M (UniProt P0CAP2),0.041
4,PEX11B (UniProt O96011),0.142
5,PSMD1 (UniProt Q99460),0.062
6,PLCB3 (UniProt Q01970),-0.011
7,PRKCD (UniProt Q05655),-0.006
8,PIR (UniProt O00625),-0.027
9,PFDN1 (UniProt O60925),0.137
10,POLR3B (UniProt Q9NW08),0.025
11,PPP2R5E (UniProt Q16537),0.075
12,PRPF40A (UniProt O75400),-0.037
13,PC (UniProt P11498),0.042
14,PCBP2 isoform 3 (UniProt Q15366),0.063
15,PNN (UniProt Q9H307),-0.107
16,PTTG1 (UniProt O95997),-0.205
17,POLR2K (UniProt P53803),-0.1
18,PAK4 (UniProt O96013),-0.068

row,Target,log2 fold change
1,PRPF38A (UniProt Q8NAV1),0
2,PRKACA (UniProt P17612),0.087
3,POLR3K (UniProt Q9Y2Y1),-0.235 (active)
4,PRKAR1B (UniProt P31321),-0.006
5,PRPF3 (UniProt O43395),0.057
6,PLCL1 (UniProt Q15111),0.098
7,PI4K2A (UniProt Q9BTU6),-0.029
8,PELP1 (UniProt Q8IZL8),0.007
9,PDE12 (UniProt Q6L8Q7),-0.015
10,PRKAA1 isoform 2 (UniProt Q13131),0.012
11,PDE4A (UniProt P27815),-0.077
12,PDCD6IP (UniProt Q8WUM4),0.031
13,PCBP1 (UniProt Q15365),0.057
14,PRKAG1 isoform 3 (UniProt P54619),0.037
15,PPP6R1 (UniProt Q9UPN7),-0.022
16,PIK3CB (UniProt P42338),0.032
17,PIK3C3 (UniProt Q8NEB9),-0.007
18,PIP4K2A (UniProt P48426),0.108
